Source: PMC12864922, “TDP-43 directly inhibits mRNA accumulation in neurites through modulation of mRNA stability”
Over roughly 9,900 sequences, “r (bound/input frequency ratio)” has its median near 0.7; the highest 2% begin near 6.5. What follows is part of a selection rich in the highest values, with near analogues and random picks from the rest.

B1: ENSMUSG00000061578.285|Ksr2 (ssRNA)
RNA: GGGAGUUCUACAGUCCGACGAUCGCUUCGAUAUCCGCAUGCUAGGAUAUAUCUCUGUGGCCAGGGCUGGACUGAGACUGACCCCCUCCUACUAAGCAUCUUAGAGUUUCUCUUUUCUCUUUAAUUGCAUCAGGACCCCUUUGGUCCAUGUACCCCGGUCUCUGUCACAUGCCUUUGUAUCUUGGAGGAAGUAAGAGAGGAGAGAGCCAGGGAGGGCUGAAGCUCUGGGACCCUGAAGUGUCCCCCGGGAACUGGGACUCACUCAUCUUCUCCUGUUUGUAGCUCAAUGACCCAGUGGGUCACACUCUUGCGGUCGCACUAGUGUGGAAUUCUCGGGUGUCAAGG
B2: ENSMUSG00000029028.201|Lrrc47 (ssRNA)
RNA: GGGAGUUCUACAGUCCGACGAUCGCUUCGAUAUCCGCAUGCUAAGCACACAGCUGCCAUCCCUCGAGCCACAGUGCCUGGUCCUAAGGACCCAGCAGCUGCACAGAGGACUUGGUGGCCCCGUGCCUUGCCAUCUGGCUGAGAAGAGAACCAGACCCUCAGCCUUCCCCCUCGACACCUUCUCGUUGGUGACCUCUGACCUUAAAGGACCAUUUCUACCUUCUGUAAAAGAACACCUGUUUGGGGUUGCGUGCGGCUUUCAUCCUAAGGCCGUGCGAGAGCCGUUAGCUGUCAGAACUAGUGACUCUUGCGGUCGCACUAGUGUGGAAUUCUCGGGUGUCAAGG
B3: ENSMUSG00000028439.16|Fam219a (ssRNA)
RNA: GGGAGUUCUACAGUCCGACGAUCGCUUCGAUAUCCGCAUGCUAAUUCAGUAGUGGGCGGGGUCGCCGCGGUGCACGGGGCGCUGACCUGGGCCCGGUGGGAUGCAGCAGGAGAGACCCCUACCCUGCUGGUCCACUGGUCCCCAGCCCCGCGCCUCUUAGAGCCGCCAACCUCGUAACAGUCAUUGCUUCCUCCUAUGGUAGGACGUGUACCUCUGUGUGUUCAAGGAGCCGGAGAAACCAAAACCGGGUCUGUCUCCAGCCCCGGGGCUGAGGAGGGGUGGGCACUGUUUGUUCGGUUACUUCUCUUGCGGUCGCACUAGUGUGGAAUUCUCGGGUGUCAAGG
B4: ENSMUSG00000031028.682|Tub|139:143;183:187;256:260 (ssRNA)
RNA: GGGAGUUCUACAGUCCGACGAUCGCUUCGAUAUCCGCAUGCUACUAUUUUGGAGUGGUCAGACAUUUUAUUUUUGUUCAAAAUUAUCUGGAGUUUUAGACAAACUUGCAAAACUGUGCUUUUAUUAAGUGACUUUUUGAAUAAACUUUUUGGUAUUCUGAAGCAAAUGUAUUUAUUUAUUGCAUACUGCAAUGACAAACUUGGUAUUUUCCCAUAAUGACAUUAUCAUACUUGUAGAAUUUAGUGUUUGUCUAAGUACAGACAUGUAUCAACACAUUAAACUUGAACUGUUUGACGGCACACACUCUUGCGGUCGCACUAGUGUGGAAUUCUCGGGUGUCAAGG
B5: ENSMUSG00000090935.52|Synj2bp (ssRNA)
RNA: GGGAGUUCUACAGUCCGACGAUCGCUUCGAUAUCCGCAUGCUAGUGUCCCUGAGAGUACAGCACAGGUUACCAGUGCAGAAUGGACCUAUAGUACAUCGAGGUGAAGGAGAGCCAAGUGGAGUUCCUGUAGCUAUGGUGCUGCUACCAGUGUUUGCCCUCACCAUGGUAGCAGUUUGGGCCUUCGUGAGAUACCGAAAGCAGCUUUGAAAUGCUUGCUGUCUUCCAGUGUGUCCAAUGAACUCUCUCUCUCACUCACCAUCUCUGACAUCCUCCCAUAUUCUUUCUCCUCCACAUAGCCAAUACUCUUGCGGUCGCACUAGUGUGGAAUUCUCGGGUGUCAAGG
B6: ENSMUSG00000061578.273|Ksr2 (ssRNA)
RNA: GGGAGUUCUACAGUCCGACGAUCGCUUCGAUAUCCGCAUGCUAGGCCCUGGGCUCCAGAGUCGCUGAAGACCACUCUCCACAGCAGCUGUAACCCCAUCUAACAAGCCCUGUUCUGGAUAUAUCUCUGUGGCCAGGGCUGGACUGAGACUGACCCCCUCCUACUAAGCAUCUUAGAGUUUCUCUUUUCUCUUUAAUUGCAUCAGGACCCCUUUGGUCCAUGUACCCCGGUCUCUGUCACAUGCCUUUGUAUCUUGGAGGAAGUAAGAGAGGAGAGAGCCAGGGAGGGCUGAAGCUCUGGGACCCUCUUGCGGUCGCACUAGUGUGGAAUUCUCGGGUGUCAAGG
B7: ENSMUSG00000058297.297|Spock2|59:64 (ssRNA)
RNA: GGGAGUUCUACAGUCCGACGAUCGCUUCGAUAUCCGCAUGCUAUGAGAGAGAGAAUACCCGAGGGCCACCCUGAUGCCCAGGAAGAGUGAGGGCAGCCCCCACACACGUGGAAGAGGCUGGGCAGCUAGCUACUGGGGACCUUGUGCUGAGGCUUCCAGGACAAAGCCCCAGUCUGGCUCUCCCCCAGCCUCUCAGGGGCACUGGCUGGUCACAUCCACUGAGUAUUGAUCGGUUGGACUUUAGGGAAGAGCCUCCUCCUUCCCAUUCCUUUCUGCCACCCUGGAAUGGCCACCUUAAUCGUCCUCUUGCGGUCGCACUAGUGUGGAAUUCUCGGGUGUCAAGG
B8: ENSMUSG00000058297.286|Spock2|1:6;125:130 (ssRNA)
RNA: GGGAGUUCUACAGUCCGACGAUCGCUUCGAUAUCCGCAUGCUAACACACAGAGAGAGAGAGAGAGAGAGAGAGAGAGAGAGAGAGAAAGAGAGAGAGAAUGAGAGAGAAUGAGAGAGAGAAUACCCGAGGGCCACCCUGAUGCCCAGGAAGAGUGAGGGCAGCCCCCACACACGUGGAAGAGGCUGGGCAGCUAGCUACUGGGGACCUUGUGCUGAGGCUUCCAGGACAAAGCCCCAGUCUGGCUCUCCCCCAGCCUCUCAGGGGCACUGGCUGGUCACAUCCACUGAGUAUUGAUCGGUUGGCUCUUGCGGUCGCACUAGUGUGGAAUUCUCGGGUGUCAAGG
B9: ENSMUSG00000058297.285|Spock2|1:12;131:136 (ssRNA)
RNA: GGGAGUUCUACAGUCCGACGAUCGCUUCGAUAUCCGCAUGCUAACACACACACACAGAGAGAGAGAGAGAGAGAGAGAGAGAGAGAGAGAGAAAGAGAGAGAGAAUGAGAGAGAAUGAGAGAGAGAAUACCCGAGGGCCACCCUGAUGCCCAGGAAGAGUGAGGGCAGCCCCCACACACGUGGAAGAGGCUGGGCAGCUAGCUACUGGGGACCUUGUGCUGAGGCUUCCAGGACAAAGCCCCAGUCUGGCUCUCCCCCAGCCUCUCAGGGGCACUGGCUGGUCACAUCCACUGAGUAUUGAUCCUCUUGCGGUCGCACUAGUGUGGAAUUCUCGGGUGUCAAGG
B10: ENSMUSG00000058297.284|Spock2|1:18;137:142 (ssRNA)
RNA: GGGAGUUCUACAGUCCGACGAUCGCUUCGAUAUCCGCAUGCUAACACACACACACACACACAGAGAGAGAGAGAGAGAGAGAGAGAGAGAGAGAGAGAAAGAGAGAGAGAAUGAGAGAGAAUGAGAGAGAGAAUACCCGAGGGCCACCCUGAUGCCCAGGAAGAGUGAGGGCAGCCCCCACACACGUGGAAGAGGCUGGGCAGCUAGCUACUGGGGACCUUGUGCUGAGGCUUCCAGGACAAAGCCCCAGUCUGGCUCUCCCCCAGCCUCUCAGGGGCACUGGCUGGUCACAUCCACUGAGUACUCUUGCGGUCGCACUAGUGUGGAAUUCUCGGGUGUCAAGG
B11: ENSMUSG00000028439.112|Fam219a|120:124 (ssRNA)
RNA: GGGAGUUCUACAGUCCGACGAUCGCUUCGAUAUCCGCAUGCUACAAAGGGAUACUGUCUCUCCAUUAGAUAACUCCUUCCACUGUCUCCCUCCCCCGCUUUCUUACUUUCUGAGGGUUGGGAAGGUAAGAUGGGCCUUAGAGAGAAGCCAGGUUUGGGGAUGCAUACACCUGUUCUCACCGGUCUCUAACCAGUGCAUCUGUCUCUCUGCCUCAUCCCCACACCGCCCUGCCACCCCCAGUCUUCUGUCUAUUGGUUCCAGGCUGGAAGCAAGAGAUAAGGCUGGCCUCCUGUGCCCCAUUGCCUCUUGCGGUCGCACUAGUGUGGAAUUCUCGGGUGUCAAGG
B12: ENSMUSG00000031028.669|Tub (ssRNA)
RNA: GGGAGUUCUACAGUCCGACGAUCGCUUCGAUAUCCGCAUGCUAAUUUCUCUAGCUGAGAGCACACUUAGCCAGUUUUCACGCCUAGAACAUAUAUGUCGAUUUGCACAUGAUUGUCUUUUCCUAUUUUGGAGUGGUCAGACAUUUUAUUUUUGUUCAAAAUUAUCUGGAGUUUUAGACAAACUUGCAAAACUGUGCUUUUAUUAAGUGACUUUUUGAAUAAACUUUUUGGUAUUCUGAAGCAAAUGUAUUUAUUUAUUGGUAUGUGCAAUGACAAACUUGGUAUUUUCCCAUAAUGACAUUAUCUCUUGCGGUCGCACUAGUGUGGAAUUCUCGGGUGUCAAGG
B13: ENSMUSG00000061578.833|Ksr2 (ssRNA)
RNA: GGGAGUUCUACAGUCCGACGAUCGCUUCGAUAUCCGCAUGCUACUCACAGUUUCAAAGGGCUCAGUCCAUAGCUGCCUGACUCUGUGUUUCUAGGCCUUUCUUGAGGCAAGUGUUCAUCAUGAUAGUGUGAGGGUGAGGAGGAGUUUCUUCAUGGCAAACAGGAAGCAAAGAGCAAUACAGGAAAAGGUCAGGGGUGAGAUGUGUCAUUGCCACUUCCUCCAGCUAGGACCUUUGAGCAUCACAUUGUGAAGCCAUCCAGGGACUUGGGGGUUAGGUCAGAGGUAUCAAUACAUCUCCGGAAACUCUUGCGGUCGCACUAGUGUGGAAUUCUCGGGUGUCAAGG

These binders were tested against TDP-43 (Homo sapiens, UniProt Q13148 1-414) (assay: RNA Bind-n-Seq with designed 260-mer pool; 25 mM Tris-HCl, 150 mM KCl, 3 mM MgCl2, BSA (printed 500 mg/mL), 20 units/mL SUPERase IN; pH not stated; 500 nM RNA pool, 1 h, 4 C; TDP-43 5, 50, 500 nM; high values mean tight binding). Settings: protein: recombinant; tags: SBP (GST cleaved off with PreScission; pGEX-GST-SBP).
How it was run: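 Streptavidin beads captured recombinant SBP-tagged TDP-43 at 5, 50 or 500 nM, and the beads were incubated for 1 h at 4 °C with 500 nM of an in vitro-transcribed pool of 260-nt 3′ UTR oligos in 25 mM Tris-HCl, 150 mM KCl, 3 mM MgCl2, BSA and SUPERase IN. After washing, bound RNA was eluted with biotin, reverse transcribed, PCR-amplified and sequenced. Binding is reported as R, the mapped-read-normalized abundance of each oligo in the bound sample divided by its abundance in the input. Two independent protein batches served as duplicates.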

TDP-43, sequence (Q13148 whole entry): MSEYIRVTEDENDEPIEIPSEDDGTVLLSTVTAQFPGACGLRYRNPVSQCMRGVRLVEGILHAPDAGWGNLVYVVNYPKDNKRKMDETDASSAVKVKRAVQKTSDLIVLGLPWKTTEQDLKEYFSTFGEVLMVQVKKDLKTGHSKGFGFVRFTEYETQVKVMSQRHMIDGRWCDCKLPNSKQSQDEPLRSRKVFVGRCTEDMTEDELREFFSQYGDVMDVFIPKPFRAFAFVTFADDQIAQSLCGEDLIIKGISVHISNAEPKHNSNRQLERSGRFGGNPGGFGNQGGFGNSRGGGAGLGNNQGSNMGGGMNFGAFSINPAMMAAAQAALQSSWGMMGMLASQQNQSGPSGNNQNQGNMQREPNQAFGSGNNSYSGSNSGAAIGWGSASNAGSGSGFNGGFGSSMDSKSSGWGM

Binder | binding signal
B1 | 0.368 R (bound/input frequency ratio)
B2 | 0.156 R (bound/input frequency ratio)
B3 | 0.466 R (bound/input frequency ratio)
B4 | 0.0217 R (bound/input frequency ratio)
B5 | 1.19 R (bound/input frequency ratio)
B6 | 0.384 R (bound/input frequency ratio)
B7 | 6.44 R (bound/input frequency ratio)
B8 | 6.42 R (bound/input frequency ratio)
B9 | 7.3 R (bound/input frequency ratio)
B10 | 8.98 R (bound/input frequency ratio)
B11 | 0.515 R (bound/input frequency ratio)
B12 | 0.0963 R (bound/input frequency ratio)
B13 | 1.23 R (bound/input frequency ratio)
